Shiga toxin inh = Shiga toxin inhibition; Vero cells, Shiga toxin protein synthesis inhibition reporter; inhibition, % at 38.7 µM; 290,000 compounds, 9.2% hits; in the data active = inhibition mostly above about 28%, no sharp cut-off; inactive = mostly below about 43%; note: 0% is about no effect
Pf growth 48h = inhibits P. falciparum growth in the first generation, 48 h; Potency, µM (titrated, usually from 28.7 µM), inactives show at the highest dose activity change, negative = inhibition, usual class: inhibitors; P. falciparum luciferase growth in erythrocytes, 48 h; 310,000 compounds, 5.9% hits; AID 504832; note: potency is the fitted concentration of half-maximal effect; % is set by controls: 0 for no effect and ±100 for the full control effect
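Growth was read as firefly luciferase luminescence after a 48 h, 37 C, 5% CO2 exposure of compounds to reporter-bearing P. falciparum cultures (0.1% parasitemia, 2% hematocrit final) in Albumax-supplemented RPMI 1640.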
AMA1 RON2 block = disrupts binding of P. falciparum AMA1 to RON2. AlphaScreen AMA1-biotinylated RON2 peptide binding. Potency, µM (top dose mostly 58.2 µM), for the others: top-dose activity change, negative = inhibition, actives largely listed as inhibitors. 360,000 compounds, 0.2% hits. AID 720542;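 note: potency is the fitted concentration of half-maximal effect; 0% = vehicle wells and -100% = peptide control; nearly all actives have a fitted effect of over 45% in size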
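AMA1 (3D7) with his tag at 25 nM final met compounds first, then biotinylated RON2 peptide at 25 nM; detection used donor plus acceptor beads, 10 µg/mL apiece, read by AlphaScreen after 30 min at room temperature.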
CHX counter = counter-screen hit for Shiga toxin inhibitors, cycloheximide; cell reporter, cycloheximide protein synthesis inhibition counterscreen; max response, %; 300,000 compounds, 12% hits; AID 2314; in the data active = max response mostly above about 13%, no sharp cut-off; inactive = mostly below about 14%; note: read at 38.3 µM for the half of the compounds with a filed dose; 0% is about no effect
HCV inh = blocks hepatitis C virus | Huh7.5.1 HCVcc-Cre infection, luciferase reporter, 44 h | Potency, µM (highest dose often 41.8 µM), without a hit: at the highest dose activity change, negative = inhibition, actives largely listed as inhibitors | 340,000 compounds, 3.4% hits | AID 651820; note: potency is the fitted concentration of half-maximal effect; % is set by controls: 0 for no effect and ±100 for the full control effect
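Antiviral activity was scored by luciferase reporter output from cells infected with HCVcc-Cre (~0.5 moi) in presence of compound, 44 h infection period, cells seeded 1,000/well 4 h prior.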
Pf growth 96h = inhibits malaria parasite growth, 96 h. P. falciparum luciferase reporter growth, 96 h. Potency, µM (highest dose often 28.7 µM), for the others: at the top dose activity change, negative = inhibition, most hits filed as inhibitors. 320,000 compounds, 6.9% hits. AID 504834; note: potency is the fitted concentration of half-maximal effect; % is set by controls: 0 for no effect and ±100 for the full control effect
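Plates of compound plus infected erythrocytes (2% hematocrit, 0.05% parasitemia final) incubate 96 hours, 37 C, 5% CO2. Detection reagent added; reduced luminescence from the parasites' luciferase reporter flags inhibition.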
The depositor's hits bear a star. Only some compounds are listed: those with a hit (about 21% of all), similar ones and a draw of the others. Unless noted, calls come from the whole dose curve; as a rule, active = well fitted curve in the direction sought with a large enough effect; inconclusive = small, poorly fitted or top-dose-only effect, or another doubt; inactive = no such curve, though single readings can be large; an effect the other way counts as inactive or inconclusive.

How did CN(C)c1ccccc1 do in these assays?
AMA1 RON2 block: 10.2%

Results for CCCn1ncc(CN2CCN(Cc3ccsc3)C(CCO)C2)c1C (stereo not drawn) ?
Shiga toxin inh: -11.8; Pf growth 48h: 17.1%; AMA1 RON2 block: -6.7%; CHX counter: -0.8; HCV inh: 2.4%; Pf growth 96h: -9.7%

What do the screens show for `CCN1C(=O)[C@H]2[C@H]3CN=C(SCc4ccc(Cl)cc4)N3[C@@](Cc3ccccc3)(C(=O)OC)[C@H]2C1=O`?
AMA1 RON2 block: 0.0%; HCV inh: inconclusive

Results for CN(Cc1ccco1)S(=O)(=O)c1nnc(NC(=O)c2cccc(Cl)c2)s1 ?
Shiga toxin inh: 63.8*; Pf growth 48h: 24.5%; AMA1 RON2 block: -15.5%; CHX counter: 35.5*; HCV inh: -8.9%; Pf growth 96h: 39.7%

How did Cc1cccc(Cn2nc(C(C)(C)C)cc2C(=O)Nc2ccc(F)cc2)c1 do in these assays?
Shiga toxin inh: 36.2; Pf growth 48h: 10.4µM*; AMA1 RON2 block: 11.7%; CHX counter: 18.5*; HCV inh: inconclusive; Pf growth 96h: 9.28µM*

What do the screens show for `Nc1nnc(/C=C/c2ccccc2)s1`?
Shiga toxin inh: 37.5*; Pf growth 48h: 70.5%; AMA1 RON2 block: 27.2%; CHX counter: 44.4*; HCV inh: 6.9%; Pf growth 96h: -11.2%

Results for Cc1cc(N(C)C)cc(C)c1N=Nc1cc[n+]([O-])cc1 ?
AMA1 RON2 block: -7.4%

What do the screens show for `CC(C)OCCCN(CC(O)c1ccccc1)CC(O)c1ccccc1` (stereo not drawn)?
Shiga toxin inh: 11.7; Pf growth 48h: 10.4µM*; AMA1 RON2 block: 7.1%; CHX counter: 3.0; HCV inh: 24.0%; Pf growth 96h: inconclusive

How did Cc1ccc([N+](=O)[O-])c(OCCN2CCNCC2)c1 do in these assays?
Shiga toxin inh: -7.5; Pf growth 48h: 14.8%; AMA1 RON2 block: inconclusive; CHX counter: -2.8; HCV inh: 7.4%; Pf growth 96h: 2.33µM*

What do the screens show for `CN(C)c1ccc(C(=C2C=CC(=[N+](C)C)C=C2)c2ccccc2)cc1`?
Shiga toxin inh: -1.4; Pf growth 48h: 7.57µM*; CHX counter: 7.6; Pf growth 96h: 3.79µM*

How did O=C(Nc1nccs1)c1sc2ccccc2c1Cl do in these assays?
Shiga toxin inh: 78.0*; Pf growth 48h: -37.3%; AMA1 RON2 block: 92.1%; CHX counter: 30.1*; HCV inh: inconclusive; Pf growth 96h: 47.4%

How did Cc1onc(-c2ccccc2)c1-c1csc(N/N=C/c2ccccc2)n1 do in these assays?
Shiga toxin inh: 17.9; Pf growth 48h: inconclusive; AMA1 RON2 block: 6.1%; CHX counter: 1.7; HCV inh: -1.0%; Pf growth 96h: inconclusive

How did Nc1ncnc(Nc2cccc(F)c2)n1 do in these assays?
Shiga toxin inh: 42.7; Pf growth 48h: 19.1%; AMA1 RON2 block: -12.1%; CHX counter: 2.0; HCV inh: 9.6%; Pf growth 96h: -6.0%

Results for c1ccc(OCCn2c(-c3ccco3)nc3ccccc32)cc1 ?
Shiga toxin inh: 69.5*; Pf growth 48h: inconclusive; AMA1 RON2 block: -11.5%; CHX counter: 19.8*; HCV inh: -17.2%; Pf growth 96h: 18.3%

What do the screens show for `O=[N+]([O-])c1ccc(Nc2ccccc2)cc1`?
Shiga toxin inh: 25.8; Pf growth 48h: 32.0%; AMA1 RON2 block: 8.7%; CHX counter: 15.8*; HCV inh: -9.7%; Pf growth 96h: inconclusive

How did CCCn1nnc(NC(=O)Cc2ccccc2)n1 do in these assays?
Shiga toxin inh: -26.2; Pf growth 48h: 9.1%; AMA1 RON2 block: 0.0%; CHX counter: -3.3; HCV inh: 3.3%; Pf growth 96h: 37.9%

How did Nc1ccccc1NC(=O)CCn1c(=S)[nH]c2ccccc2c1=O do in these assays?
Shiga toxin inh: -0.7; Pf growth 48h: -14.6%; AMA1 RON2 block: 86.1%; CHX counter: 9.7; HCV inh: -14.5%; Pf growth 96h: inconclusive

What do the screens show for `Cc1cc(C=C2C(=O)NC(=S)NC2=O)c(C)n1C1CCCC1`?
Shiga toxin inh: 70.7*; Pf growth 48h: 10.1%; AMA1 RON2 block: 9.0%; CHX counter: 43.4*; HCV inh: -15.8%; Pf growth 96h: -8.2%

How did Cc1ccc2cc3c(nc2c1)OCC3 do in these assays?
Shiga toxin inh: 47.4*; Pf growth 48h: 55.0%; AMA1 RON2 block: -2.4%; CHX counter: 32.0*; HCV inh: 14.8%; Pf growth 96h: 58.8%

Results for COc1cc2c(cc1NC(=O)/C=C/c1ccccc1)oc1ccccc12 ?
Shiga toxin inh: -24.6; Pf growth 48h: -2.3%; AMA1 RON2 block: -2.6%; CHX counter: -2.7; HCV inh: 7.08µM*; Pf growth 96h: 3.3%

What do the screens show for `CC(C)=NNc1nc(-c2ccccc2)c(C)s1`?
Shiga toxin inh: 104.5*; Pf growth 48h: inconclusive; AMA1 RON2 block: 40.5%; CHX counter: 35.9*; HCV inh: -4.1%; Pf growth 96h: 28.8%

What do the screens show for `c1ccc2c(c1)CCC[C@@H]2C1=NCCN1`?
Pf growth 48h: 4.9%; Pf growth 96h: -0.9%

Results for COc1ccc(CNCc2c(O)c(Cl)cc3c(C)c(C)c(=O)oc23)c(OC)c1 ?
Shiga toxin inh: -11.0; Pf growth 48h: inconclusive; AMA1 RON2 block: 18.8%; CHX counter: 11.4; HCV inh: 9.8%; Pf growth 96h: inconclusive

How did Cc1cccc(OCc2nnc(SCC(=O)NC3CCCCC3)n2C)c1 do in these assays?
Shiga toxin inh: -7.0; Pf growth 48h: -2.9%; AMA1 RON2 block: 15.8%; CHX counter: 9.2; HCV inh: -1.6%; Pf growth 96h: -5.8%

How did S=C(NCCc1cccc(Cl)c1)NC1CCCCC1 do in these assays?
Shiga toxin inh: 76.6*; Pf growth 48h: 63.2%; AMA1 RON2 block: 6.1%; CHX counter: 59.5*; HCV inh: inconclusive; Pf growth 96h: 27.0%
